From PubChem BioAssay come the findings set out here.

The subject of test [1] is PRMT1 (protein arginine N-methyltransferase 1). The experiment in a line: PRMT1 binders on small-molecule microarrays, primary screen, biochemical, small-molecule microarray, 635 nm fluorescence (AID 1088).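 Note: binding of Prmt1 protein to compounds spotted on small-molecule microarray slides.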 Conditions: small-molecule microarray binding, higher = more signal.
Test [2] can be described thus: yeast growth modulation, basal conditions, primary screen, YJM789 clinical isolate, OD600, 24 h (AID 1089).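 Note: growth of clinical yeast isolate S. cerevisiae YJM 789 seeded 1000 cells per well; test concentration not given here.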 To be noted: S. cerevisiae YJM789 growth, higher = more signal, called active from +8 up or from −8 down.
A short description of test [3]: fission yeast growth modulation, primary screen, strain 972, OD600, 24 h, no modulator (AID 1090).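 Note: basal condition with compound alone and no growth modifier present; test concentration not given here.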 Conditions: S. pombe 972 growth, higher = more signal, called active from +8 up or from −8 down.
Test [4] can be described thus: S. cerevisiae growth modulation with rapamycin, primary screen, strain BY4716, OD600, 96 h (AID 1091). Note: test concentration not given here. To be noted: higher = more signal, called active from +8 up or from −8 down.
Test [5] addresses Torsin-1A-interacting protein 2 (Homo sapiens) (UniProt Q8NFQ8). The experiment in a line: LULL1 binders on small-molecule microarray, primary screen, cell lysate, human LULL1 lysate, 635/667 nm fluorescence (AID 1092).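 Note: probe is lysate of COS7 cells overexpressing human LULL1; score merges per-feature 667 nm fluorescence with signal-to-noise.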 Conditions: hLULL1 lysate binding, 635 nm fluorescence, higher = more signal.
The nature of test [6]: E. coli growth modulation, two-sided OD650, primary screen, E. coli filamentation project, strain DRC41, 24 h (AID 1093).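 Note: MC1000 strain lacking acrAB efflux and sulA so SOS filamentation is blocked; test concentration not given here.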 Conditions: OD650, 24 h, higher = more signal, called active from +8 up or from −8 down.
Test [7] in a line: small-molecule microarray binders of probe aLefty2, primary screen, biochemical, biotinylated probe, 635/667 nm fluorescence (AID 1094).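 Note: score merges spot fluorescence near 667 nm with spot signal-to-noise ratio.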 Conditions: higher = more signal.
Test [8] has as its system Noggin (protein binding on small-molecule microarray). The experiment in a line: Noggin binders on small-molecule microarray, primary screen, biochemical, 635/667 nm fluorescence (AID 1095).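 Note: score merges 667 nm feature fluorescence with signal to noise over triplicate slides.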 Conditions: 635 nm fluorescence, higher = more signal.
The target in test [9] is Neurogenic locus notch homolog protein 3 (Homo sapiens) (UniProt Q9UM47). Put plainly: NOTCH3 binders on small-molecule microarray, primary screen, biochemical, 635/667 nm fluorescence (AID 1096). To be noted: NOTCH3 binding, 635 nm fluorescence, higher = more signal.
Test [10] is described as follows: small-molecule microarray binders of probe aEGFR, primary screen, biochemical, biotinylated probe, 635/667 nm fluorescence (AID 1097).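 Note: probe is a biotinylated anti-EGFR antibody binding compounds printed on slides; score combines fluorescence near 667 nm and signal to noise of each spot.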 Conditions: higher = more signal.
Test [11] relates to Plasmodium falciparum Sir2 (PF13_0152, Sir2A). Put plainly: pfSir2 binders on small-molecule microarrays, primary screen, biochemical, small-molecule microarray, 635 nm fluorescence (AID 1098).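 Note: score merges spot fluorescence intensity with its signal-to-noise ratio.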 To be noted: small-molecule microarray binding, fluorescence 635 nm; higher = more signal.
Test [12] in a line: small-molecule microarray binders of probe aDKK1, primary screen, biochemical, biotinylated probe, 635/667 nm fluorescence (AID 1099).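 Note: score merges 667nm spot fluorescence with signal to noise across triplicate slides; reference of the scale not given here.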 Conditions: higher = more signal.
Test [13] in a line: small-molecule microarray binders of probe aCHRDL2, primary screen, biochemical, biotinylated probe, 635/667 nm fluorescence (AID 1100). To be noted: higher = more signal.
Test [14] can be described thus: splicing luciferase reporter signal modulators, primary screen, spliceosome inhibition project, cell-based, HEK293, splice +/- reporter (AID 1101).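 Note: HEK293 cells carrying a splicing-competent luciferase reporter gene; test concentration not given here.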 Conditions: luminescence, 24 h, higher = more signal, called active from +8 up or from −8 down. In general terms: In a reporter assay the amount or activity of a reporter protein is the signal.
Test [15] deals with Fibroblast growth factor 10 (Homo sapiens) (UniProt O15520). The experiment in a line: FGF10 binders on small-molecule microarrays, primary screen, biochemical, small-molecule microarray, 635 nm fluorescence (AID 1102). Conditions: FGF10 binding, fluorescence 635 nm, higher = more signal.
Test [16] relates to glycogen synthase kinase-3 (GSK3A per assay name; protocol says GSK3B). The experiment in a line: GSK3 binders on small-molecule microarrays, primary screen, biochemical, small-molecule microarray, 635 nm fluorescence, GSK3A (AID 1103). Note: the record names both GSK3A and GSK3B. Conditions: small-molecule microarray binding, fluorescence 635 nm; higher = more signal.
Test [17] addresses Epidermal growth factor receptor (Homo sapiens) (UniProt P00533). Put plainly: EGFR binders on small-molecule microarrays, primary screen, biochemical, small-molecule microarray, 635 nm fluorescence (AID 1104).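 Note: score merges 667 nm emission intensity with spot signal to noise over triplicate slides.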 Conditions: EGFR binding, higher = more signal.
For test [18], the target named is Follistatin-related protein 3 (Homo sapiens) (UniProt O95633). Put plainly: FSTL3 binders on small-molecule microarrays, primary screen, biochemical, small-molecule microarray, 635 nm fluorescence (AID 1105).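 Note: score merges emission near 667 nm and signal to noise per printed spot across three slides.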 Conditions: FSTL3 binding, higher = more signal.
Test [19] deals with Dickkopf-related protein 1 (Homo sapiens) (UniProt O94907). The experiment in a line: DKK1 binders on small-molecule microarrays, primary screen, biochemical, small-molecule microarray, 635 nm fluorescence scan (AID 1106).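 Note: score merges emission near 667 nm with signal to noise over three replicate slides.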 To be noted: DKK1 binding, higher = more signal.
Test [20] has as its system Inhibin beta A chain (activin A). Put plainly: INHBA (activin A) binders on microarrays, primary screen, biochemical, small-molecule microarray, 635 nm fluorescence scan (AID 1107).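 Note: mouse activin A protein probed at 4.33 µg/mL on printed slides; score merges bound-protein fluorescence near 667 nm with spot signal-to-noise.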 Conditions: small-molecule microarray binding, higher = more signal.

Active and inactive are the calls of the source.

Sequence of Torsin-1A-interacting protein 2 (Homo sapiens) (Q8NFQ8 whole entry, looked up): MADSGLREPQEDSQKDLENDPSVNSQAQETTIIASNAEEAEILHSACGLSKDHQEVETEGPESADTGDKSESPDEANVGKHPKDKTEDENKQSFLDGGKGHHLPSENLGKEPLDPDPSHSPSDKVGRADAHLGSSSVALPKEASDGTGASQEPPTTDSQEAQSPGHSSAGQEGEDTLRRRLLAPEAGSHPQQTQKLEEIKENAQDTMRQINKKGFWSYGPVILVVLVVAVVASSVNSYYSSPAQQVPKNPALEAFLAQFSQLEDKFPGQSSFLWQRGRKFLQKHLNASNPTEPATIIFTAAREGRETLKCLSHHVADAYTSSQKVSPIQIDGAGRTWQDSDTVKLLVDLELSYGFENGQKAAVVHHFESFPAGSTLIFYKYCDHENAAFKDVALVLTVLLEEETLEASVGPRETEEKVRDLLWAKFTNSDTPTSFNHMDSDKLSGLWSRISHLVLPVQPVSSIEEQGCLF
Sequence of Follistatin-related protein 3 (Homo sapiens) (O95633 whole entry, looked up): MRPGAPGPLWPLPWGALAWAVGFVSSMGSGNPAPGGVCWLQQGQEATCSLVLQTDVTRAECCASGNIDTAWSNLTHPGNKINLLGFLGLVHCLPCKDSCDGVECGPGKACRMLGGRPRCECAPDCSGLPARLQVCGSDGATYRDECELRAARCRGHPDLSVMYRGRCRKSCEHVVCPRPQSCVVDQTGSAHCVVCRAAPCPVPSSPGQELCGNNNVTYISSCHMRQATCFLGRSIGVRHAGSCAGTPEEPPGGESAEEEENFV
Sequence of Epidermal growth factor receptor (Homo sapiens) (P00533 whole entry, looked up): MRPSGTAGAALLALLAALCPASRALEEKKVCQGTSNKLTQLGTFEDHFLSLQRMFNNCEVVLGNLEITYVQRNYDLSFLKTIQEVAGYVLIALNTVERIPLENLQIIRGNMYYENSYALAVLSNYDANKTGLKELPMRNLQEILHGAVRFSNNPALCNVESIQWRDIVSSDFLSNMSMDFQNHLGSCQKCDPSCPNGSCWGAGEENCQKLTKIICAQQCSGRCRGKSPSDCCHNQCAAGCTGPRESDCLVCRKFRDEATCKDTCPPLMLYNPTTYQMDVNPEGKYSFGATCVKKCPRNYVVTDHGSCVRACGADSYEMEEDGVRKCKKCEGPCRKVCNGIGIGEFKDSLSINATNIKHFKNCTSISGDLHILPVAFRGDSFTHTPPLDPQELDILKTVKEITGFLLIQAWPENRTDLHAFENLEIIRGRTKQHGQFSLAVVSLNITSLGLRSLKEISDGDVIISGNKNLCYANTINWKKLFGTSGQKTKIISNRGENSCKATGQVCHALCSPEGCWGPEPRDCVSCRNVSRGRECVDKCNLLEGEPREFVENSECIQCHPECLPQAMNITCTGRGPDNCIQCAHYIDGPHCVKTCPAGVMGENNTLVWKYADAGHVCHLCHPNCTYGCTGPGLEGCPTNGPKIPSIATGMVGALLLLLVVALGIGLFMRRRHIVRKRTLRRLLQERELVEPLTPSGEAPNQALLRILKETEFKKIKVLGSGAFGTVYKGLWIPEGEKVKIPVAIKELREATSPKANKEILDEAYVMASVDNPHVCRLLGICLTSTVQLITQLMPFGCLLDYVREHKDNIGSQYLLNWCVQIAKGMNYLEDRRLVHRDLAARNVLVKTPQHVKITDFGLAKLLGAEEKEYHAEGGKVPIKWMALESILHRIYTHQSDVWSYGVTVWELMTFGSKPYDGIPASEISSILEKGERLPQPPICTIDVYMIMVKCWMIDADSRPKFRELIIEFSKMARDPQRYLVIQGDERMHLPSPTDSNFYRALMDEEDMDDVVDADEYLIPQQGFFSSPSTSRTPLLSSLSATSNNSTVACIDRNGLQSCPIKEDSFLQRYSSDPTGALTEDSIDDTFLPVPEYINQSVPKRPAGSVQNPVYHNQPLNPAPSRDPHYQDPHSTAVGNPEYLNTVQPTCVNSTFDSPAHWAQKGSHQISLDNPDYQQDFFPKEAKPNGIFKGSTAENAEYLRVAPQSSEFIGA
Sequence of Dickkopf-related protein 1 (Homo sapiens) (O94907 whole entry, looked up): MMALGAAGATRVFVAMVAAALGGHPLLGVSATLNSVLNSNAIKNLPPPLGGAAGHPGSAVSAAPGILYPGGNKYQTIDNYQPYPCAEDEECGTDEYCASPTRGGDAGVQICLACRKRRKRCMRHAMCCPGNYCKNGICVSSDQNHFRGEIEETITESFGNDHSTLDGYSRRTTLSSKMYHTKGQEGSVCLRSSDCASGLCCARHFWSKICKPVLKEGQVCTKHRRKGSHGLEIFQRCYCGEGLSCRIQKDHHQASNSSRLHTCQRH
Sequence of Neurogenic locus notch homolog protein 3 (Homo sapiens) (Q9UM47 whole entry, looked up): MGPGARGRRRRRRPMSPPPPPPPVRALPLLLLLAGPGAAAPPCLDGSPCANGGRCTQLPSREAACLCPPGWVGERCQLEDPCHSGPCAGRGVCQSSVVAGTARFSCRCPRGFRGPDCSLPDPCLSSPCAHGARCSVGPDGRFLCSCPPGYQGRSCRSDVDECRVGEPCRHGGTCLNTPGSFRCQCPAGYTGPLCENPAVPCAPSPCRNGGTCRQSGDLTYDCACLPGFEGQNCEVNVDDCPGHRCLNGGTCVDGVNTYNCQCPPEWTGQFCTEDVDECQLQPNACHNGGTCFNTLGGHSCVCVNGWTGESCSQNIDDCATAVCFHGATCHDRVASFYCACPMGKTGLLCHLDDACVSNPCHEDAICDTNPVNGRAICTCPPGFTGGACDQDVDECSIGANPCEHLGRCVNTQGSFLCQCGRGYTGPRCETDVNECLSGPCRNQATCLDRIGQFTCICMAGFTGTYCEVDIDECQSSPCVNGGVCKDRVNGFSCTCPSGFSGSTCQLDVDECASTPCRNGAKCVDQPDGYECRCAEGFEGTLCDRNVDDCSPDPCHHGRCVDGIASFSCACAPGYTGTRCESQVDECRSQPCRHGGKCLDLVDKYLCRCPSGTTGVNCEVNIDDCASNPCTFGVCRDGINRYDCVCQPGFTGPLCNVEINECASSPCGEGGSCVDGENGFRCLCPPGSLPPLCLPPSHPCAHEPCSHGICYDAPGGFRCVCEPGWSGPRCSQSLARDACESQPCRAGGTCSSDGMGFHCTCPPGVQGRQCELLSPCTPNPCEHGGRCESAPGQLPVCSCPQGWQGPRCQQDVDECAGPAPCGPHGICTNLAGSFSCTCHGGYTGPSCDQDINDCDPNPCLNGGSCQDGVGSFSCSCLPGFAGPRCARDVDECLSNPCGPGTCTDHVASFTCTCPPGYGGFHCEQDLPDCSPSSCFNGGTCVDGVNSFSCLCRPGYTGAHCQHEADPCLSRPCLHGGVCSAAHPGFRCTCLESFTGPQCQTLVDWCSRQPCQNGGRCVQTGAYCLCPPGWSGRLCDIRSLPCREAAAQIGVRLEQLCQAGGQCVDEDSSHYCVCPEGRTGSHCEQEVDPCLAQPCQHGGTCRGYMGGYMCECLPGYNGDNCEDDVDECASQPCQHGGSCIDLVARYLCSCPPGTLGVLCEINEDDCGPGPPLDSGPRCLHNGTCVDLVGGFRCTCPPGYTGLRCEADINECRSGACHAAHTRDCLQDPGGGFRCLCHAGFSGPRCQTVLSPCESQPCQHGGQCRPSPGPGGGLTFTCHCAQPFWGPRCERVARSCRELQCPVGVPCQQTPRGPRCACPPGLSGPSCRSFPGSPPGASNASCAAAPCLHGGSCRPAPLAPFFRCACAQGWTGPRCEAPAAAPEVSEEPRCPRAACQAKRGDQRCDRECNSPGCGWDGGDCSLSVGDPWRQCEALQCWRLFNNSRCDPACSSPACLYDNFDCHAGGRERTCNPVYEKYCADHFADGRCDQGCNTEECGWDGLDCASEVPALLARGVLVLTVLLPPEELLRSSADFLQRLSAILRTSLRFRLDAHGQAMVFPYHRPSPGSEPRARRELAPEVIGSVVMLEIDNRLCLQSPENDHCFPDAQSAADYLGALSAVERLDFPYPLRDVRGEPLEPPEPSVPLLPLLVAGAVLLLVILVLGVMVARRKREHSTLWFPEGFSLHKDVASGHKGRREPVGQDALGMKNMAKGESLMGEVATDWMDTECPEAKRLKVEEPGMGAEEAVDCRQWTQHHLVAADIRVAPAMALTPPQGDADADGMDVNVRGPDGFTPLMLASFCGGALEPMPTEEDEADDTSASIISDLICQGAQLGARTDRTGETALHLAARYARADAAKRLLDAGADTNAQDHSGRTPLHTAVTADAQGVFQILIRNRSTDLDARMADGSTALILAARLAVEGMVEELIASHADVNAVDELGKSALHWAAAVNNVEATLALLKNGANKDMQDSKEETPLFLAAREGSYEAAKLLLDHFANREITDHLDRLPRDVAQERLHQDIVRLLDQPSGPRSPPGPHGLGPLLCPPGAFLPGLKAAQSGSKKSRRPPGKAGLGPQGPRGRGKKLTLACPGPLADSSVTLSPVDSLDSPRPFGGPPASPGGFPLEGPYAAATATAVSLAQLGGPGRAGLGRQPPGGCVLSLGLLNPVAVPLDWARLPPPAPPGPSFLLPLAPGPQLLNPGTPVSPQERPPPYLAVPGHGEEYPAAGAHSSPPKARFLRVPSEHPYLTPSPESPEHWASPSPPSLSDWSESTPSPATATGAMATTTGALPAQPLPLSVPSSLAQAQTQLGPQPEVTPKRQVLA
Sequence of Fibroblast growth factor 10 (Homo sapiens) (O15520 whole entry, looked up): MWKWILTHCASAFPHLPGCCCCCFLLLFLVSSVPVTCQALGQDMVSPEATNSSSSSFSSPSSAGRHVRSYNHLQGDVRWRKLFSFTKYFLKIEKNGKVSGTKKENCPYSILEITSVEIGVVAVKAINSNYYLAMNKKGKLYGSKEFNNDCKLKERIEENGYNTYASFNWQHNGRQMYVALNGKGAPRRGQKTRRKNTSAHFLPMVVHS

For `C[N+](C)(C)CCCC[C@@H]1NC(=O)[C@@H]2C[C@H](C(=O)NCCCCCCNC(=O)CS)[C@H](c3cccc(OCCO)c3)N2C1=O`, the composite z-score was 1.12 in test [1]; 1.09 in [5]; -0.21 in [7]; 1.84 in test [8]; -0.0644 in test [9]; -0.233 in test [10]. In addition, the composite z-score in test [11] was 1.58; in test [12] it was -0.209; in test [13], 0.111; in test [15], 0.0947; in [16] it was -0.755; in test [17] it was -1.01. Also, the composite z-score is -0.0324 in test [18], 0.383 in test [19] and 0.439 in test [20]. Besides, the z-score in test [2] is -1.33 (inactive); in test [3], -0.333 (inactive); in test [4], -0.485 (inactive); in [6], -0.102 (inactive); in test [14], -0.451 (inactive).
Take `C/C=C/[C@H](CCn1cc([C@H](O)c2ccccc2)nn1)[Si](C)(C)c1ccc(OC)cc1`: the composite z-score is -0.144 in test [1]; 0.0061 in [5]; -0.139 in test [7]; -0.953 in [8]; -0.999 in test [9]; -0.375 in test [10]. In addition, the composite z-score is 0.0765 in test [11]; -0.49 in test [12]; 0.503 in test [13]; -0.607 in test [15]; -0.855 in [16]; -1.52 in test [17]. For the same compound, the composite z-score was -1.72 in test [18], -0.338 in test [19] and -0.343 in test [20]. Also, the z-score is -0.298 (inactive) in test [2]; -1.05 (inactive) in test [3]; -0.229 (inactive) in [4]; 0.0004 (inactive) in [6]; 0.264 (inactive) in [14].
Consider `[N-]=[N+]=NCc1ccccc1[C@H]1OC(c2ccc(OCCCO)cc2)=N[C@@]1(Cc1ccccc1)C(=O)NCC(O)CO` (stereo not given in full), for which the composite z-score in test [1] was 1.25; in test [5], 3.5; in test [7] it was 0.102; in test [8], -0.116; in [9] it was -0.046; in [10], 0.0073. The composite z-score in [11] is 1.27; in test [12], 0.847; in test [13] it was 1.21; in test [15], 0.782; in test [16] it was 1.27; in test [17], -0.187. The figures for the composite z-score in [18], in test [19] and in test [20] were -0.751, -0.651 and 0.33, respectively. For the same compound, the z-score in [2] is -0.286 (inactive); in test [3] it was 0.669 (inactive); in [4], -1.22 (inactive); in [6] it was 0.203 (inactive); in test [14], -0.807 (inactive).
For `C=CCN1Cc2ccccc2C[C@]2(N=C(c3ccc(OCCCO)cc3)O[C@@H]2c2ccccc2)C1=O`, the composite z-score in [1] is 1.56; in test [5], 3.27; in [7], 0.129; in [8], 0.824; in [9], 1.07; in test [10], -0.0455. Moreover, the composite z-score in [11] is 0.761; in test [12], -0.0119; in test [13] it was 0.311; in [15] it was 1.08; in test [16] it was 1.29; in test [17] it was 0.734. Moreover, the composite z-score in [18] came to 1.25; in test [19], 0.838; in test [20], 1.31. Besides, the z-score in [2] was -6.17 (inactive); in [3], -9.52 (active); in test [4] it was 0.272 (inactive); in test [6], 1.49 (inactive); in test [14], -1.44 (inactive).
`COCCOC(=O)N1C(=O)[C@@]2(c3ccccc31)[C@H](c1ccc(O)cc1)N1[C@H](c3ccccc3)[C@H](c3ccccc3)OC(=O)[C@H]1[C@@H]2C(N)=O`: the composite z-score in test [1] was -0.0183; in test [5], 2.35; in [7], -0.126; in test [8], -0.678; in test [9] it was -0.474; in [10], -0.16. In addition, the composite z-score in [11] is 0.394; in test [12] it was -0.374; in [13], 0.679; in test [15] it was -0.422; in test [16], -1.11; in [17] it was -0.608. Also, the composite z-score is -0.821 in [18], -1.17 in test [19] and -0.249 in test [20]. Besides, the z-score in [2] is 0.396 (inactive); in [3], -0.153 (inactive); in test [4], 0.549 (inactive); in test [6] it was -0.29 (inactive); in [14], 0.435 (inactive).
